From PubChem BioAssay
The sample as a whole holds a higher share of hits than the screen did.
Choline anaer gr – growth inhibitors of anaerobic choline-fed gram-negatives, minimal medium, absorbance; Gram-negative bacterium anaerobic choline minimal medium; stronger effect = lower value; calls only; hit rate 0.2% among 55,000; call rule not given here
* marks the source's active call; other numbers are inactive results; i = inactive; + = active, no number; ! = not active in a repeat.

SMILES | Choline anaer gr
CCc1onc(C)c1C1CCCN1S(=O)(=O)c1c(C)noc1C (centres undefined) | i
CC(C)c1ccc2nc(-c3cccc(NS(=O)(=O)c4cnc[nH]4)c3)ccc2c1 | i
CN(C)CCCn1cc(C2=C(c3c[nH]c4ccccc34)C(=O)NC2=O)c2ccccc21 | +!
CO/N=C(\C(=O)N[C@@H]1C(=O)N2C(C(=O)[O-])=C(C[N+]3(C)CCCC3)CS[C@H]12)c1csc(N)n1 | +
CCCc1cc(C2CCCN2Cc2ccc(OC)c(CN3CCOCC3)c2)no1 (centres undefined) | i
Cc1sc2cc(C(=O)N3CCC4(CC3)OCCO4)[nH]c2c1CN1CCCCC1 | i
CC/C=C\C/C=C\C/C=C\CCCCCCCC(=O)O | i
Cc1ccc(-c2noc3ncnc(NCCN(C)C4CCCCC4)c23)cc1 | i
CC(C)c1noc(COC2CCCN(S(=O)(=O)c3cnc[nH]3)C2)n1 (centres undefined) | i
NC(N)=N/N=C/c1c(Cl)cccc1Cl | +!
CCS(=O)(=O)Nc1cc(-c2nnc(C3CC3)o2)sc1C | i
Cc1onc(-c2ccccc2Cl)c1C(=O)N[C@@H]1C(=O)N2[C@@H]1SC(C)(C)[C@@H]2C(=O)O | +
CCCn1c(=O)c2cc(C)ccc2n2c(SCc3cc(C)ccc3C)nnc12 | i
CCCCC(=O)Nc1ccc2c(c1)nc(CCNC(=O)C1CC1)n2C | i
CCN1CCN(CCNc2nc(C3CC3)nc3c2CCC3)CC1 | +
O=c1[nH]cnc2c1ncn2C1O[C@H](CO)[C@@H](O)[C@H]1O (some centres undefined) | i
CCCCC[C@H](O)/C=C/[C@H]1[C@H](O)CC(=O)[C@@H]1CCCCCCC(=O)O | i
CCOC(=O)c1[nH]c(C)c(CN(Cc2ccc(C)cc2)C(=O)C2CC2)c1C | i
O=C(COc1ccc(-c2cnc3ccccc3n2)cc1)Nc1cc(F)ccc1F | i
CCS(=O)(=O)NCC(c1ccc(N(C)C)cc1)N(C)C (centres undefined) | i
CN(C)CC/C=C1\c2ccccc2Sc2ccc(Cl)cc21 | i
CC(C)OC(=O)CCC/C=C\C[C@@H]1[C@@H](/C=C/C(=O)COc2cccc(C(F)(F)F)c2)[C@H](O)C[C@@H]1O | i
COc1ccc2cc3c(nc2c1)N(S(=O)(=O)c1ccc(C(C)C)cc1)CC3 | i
O=C(COc1ccc(F)cc1)N1CC(OCc2ccc(F)cc2Cl)C1 | i
CC(C)OC(=O)CCC/C=C\C[C@@H]1[C@@H](/C=C/[C@H](O)CCc2ccccc2)[C@H](O)C[C@@H]1O | +
C=CCn1c(=O)[nH]c2ccccc2c1=O | i
